Results on two compounds are retold here after PubChem BioAssay AID1508636 (National Center for Advancing Translational Sciences (NCATS), 2021).

Each structure is given as a SMILES string. Records with an inconclusive call do not appear. Entries that show only a call come without a potency. Calls of active or inactive are those of the source. The call rests on the fitted dose curve; in most records, active means well fitted inhibition curve with a large enough effect; inconclusive means small, poorly fitted or top-dose-only effect; inactive means flat fitted curve, though single readings scatter. *1 amine or outer side, *2 acyl side, *3 side chain or, on linkers, in order; H or OH if unused. Where a SMILES comes first, the peptide text is derived from it. [ ]: non-standard residue; d: D form. X1 = O=C([C@@H](CC(O)CCl)O[*:1])[*:2]; aIle = CC[C@@H](C)[C@H](N)C(=O)O; NMeV = CN[C@H](C(=O)O)C(C)C; NMeA = CN[C@@H](C)C(=O)O; βAla = NCCC(=O)O

This experiment deals with ATP-dependent translocase ABCB1 (Homo sapiens) (UniProt P08183). The experiment can be described thus: qHTS for characterization and localization of zebrafish homologs of the human ABCB1 multidrug transporter: P-gp overexpressing MDR-19 cells. Conditions: MDR-19 cells overexpressing P-gp, CellTiter-Glo luminescence viability, 72 h; series mostly up to 15.2 µM. From the text: The zebrafish has emerged as a potential model to study the blood-brain barrier (BBB) given its similarities with mammalian systems. However, little information has been available with regard to homologous ATP-binding cassette transporters expressed at the zebrafish BBB. Two transporters that are highly expressed at the human BBB are P-glycoprotein (P-gp, encoded by the ABCB1 gene) and ABCG2 (encoded by the ABCG2 gene). In this study, we focus on characterization of P-gp homologs in the zebrafish, which has two genes that are homologous to human ABCB1 - abcb4 and abcb5. We generated stably-transfected cell lines to determine their substrate specificities. […] Zebrafish abcb4 also colocalized with claudin 5 expression in brain endothelial cells.
A high-throughput screen was performed as previously described on empty vector transfected cells, P-gp-overexpressing MDR-19 cells and cells transfected with full-length zebrafish abcb4 (ZF Abcb4) or abcb5 (ZF Abcb5). Briefly, cells were plated into 1536-well plates at a density of 500 cells/well in 5 uL media. […] CellTiter-Glo reagent (Promega) was dispensed into the wells, incubated for 5 min and luminescence was read on a ViewLux instrument (Perkin-Elmer). […]
A general note: In qHTS, concentration-response curves come from the screen itself.

Chain of ATP-dependent translocase ABCB1 (Homo sapiens) (P08183 whole entry, looked up): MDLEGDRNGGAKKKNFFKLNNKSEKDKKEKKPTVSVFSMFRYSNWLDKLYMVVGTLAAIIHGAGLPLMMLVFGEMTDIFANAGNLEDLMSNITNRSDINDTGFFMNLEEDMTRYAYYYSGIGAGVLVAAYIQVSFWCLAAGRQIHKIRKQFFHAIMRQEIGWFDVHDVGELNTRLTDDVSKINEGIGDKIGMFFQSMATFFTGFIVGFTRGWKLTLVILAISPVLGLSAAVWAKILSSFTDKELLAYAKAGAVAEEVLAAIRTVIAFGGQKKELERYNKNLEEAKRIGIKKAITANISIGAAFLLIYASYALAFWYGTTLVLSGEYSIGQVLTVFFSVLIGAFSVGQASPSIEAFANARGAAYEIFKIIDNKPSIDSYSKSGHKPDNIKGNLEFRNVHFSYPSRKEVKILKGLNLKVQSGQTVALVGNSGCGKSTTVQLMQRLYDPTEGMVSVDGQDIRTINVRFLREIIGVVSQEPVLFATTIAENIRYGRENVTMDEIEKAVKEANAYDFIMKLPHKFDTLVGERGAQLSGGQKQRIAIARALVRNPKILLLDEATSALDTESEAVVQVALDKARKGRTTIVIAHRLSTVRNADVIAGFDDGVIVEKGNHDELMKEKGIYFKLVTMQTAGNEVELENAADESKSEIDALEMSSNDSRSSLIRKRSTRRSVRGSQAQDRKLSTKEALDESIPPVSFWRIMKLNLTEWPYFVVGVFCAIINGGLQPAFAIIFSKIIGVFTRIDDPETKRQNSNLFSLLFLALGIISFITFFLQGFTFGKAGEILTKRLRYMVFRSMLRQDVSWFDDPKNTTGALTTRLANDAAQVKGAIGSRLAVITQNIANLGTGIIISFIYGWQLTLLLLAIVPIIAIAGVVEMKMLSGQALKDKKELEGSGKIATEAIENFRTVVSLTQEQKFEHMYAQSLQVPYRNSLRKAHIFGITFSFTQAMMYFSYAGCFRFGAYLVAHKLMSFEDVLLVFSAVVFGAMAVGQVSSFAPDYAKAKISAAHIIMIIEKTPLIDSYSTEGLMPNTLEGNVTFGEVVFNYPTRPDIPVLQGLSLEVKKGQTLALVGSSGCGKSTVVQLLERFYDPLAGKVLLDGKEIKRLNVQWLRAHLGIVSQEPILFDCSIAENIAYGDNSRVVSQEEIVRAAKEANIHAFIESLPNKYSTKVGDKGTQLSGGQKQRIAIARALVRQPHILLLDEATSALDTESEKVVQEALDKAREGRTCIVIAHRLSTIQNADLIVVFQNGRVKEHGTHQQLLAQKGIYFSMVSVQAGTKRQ

On to `CC[C@@H](C)[C@@H]1NC(=O)[C@@H]2CCCN2C(=O)[C@@H](CC(O)CCl)OC(=O)CCNC(=O)[C@H](C)N(C)C(=O)[C@H](C(C)C)N(C)C1=O` (some centres not stated) (cyclo([NMeA][βAla][X1]P[aIle][NMeV])), for which the Potency entry was “inactive”.

As to `C[C@@H]1[C@@H](CC(C[C@H]2O[C@@H]3O[C@]4(C)CC[C@@H]5[C@H](C)CC[C@@H]([C@H]2C)[C@@]35OO4)C[S+](=O)([O-])c2ccc(COC(=O)N(C)C)cc2)O[C@@H]2O[C@]3(C)CC[C@H]4[C@H](C)CC[C@@H]1[C@@]24OO3` (some centres not stated), the Potency was 1320 nM (active).
